The target of the test is Fibrinogen beta chain (Homo sapiens) (UniProt P02675). Put plainly: fibrin DD(E) probe displacement, second cyclic peptide – biochemical, fluorescence polarization, human fibrin, counter-screen for fibrin DD(E)-Tn7 binding project, confirmation (AID 720633).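 Note: 0% = median of compound sample wells and 100% = excess unlabeled Aha-Tn7 peptide.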 As to conditions: TRITC-Tn7 probe displacement, at 8.3 µM, active compounds read high.

This is one part of the list. Values without a mark were called inactive.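 Rule for the calls: active = inhibition above the cutoff, the mean of compounds lying between the control bounds plus 3 SD of those compounds (cut at about 17% in these data); inactive = the rest.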

Chain of Fibrinogen beta chain (Homo sapiens) (P02675 whole entry, looked up): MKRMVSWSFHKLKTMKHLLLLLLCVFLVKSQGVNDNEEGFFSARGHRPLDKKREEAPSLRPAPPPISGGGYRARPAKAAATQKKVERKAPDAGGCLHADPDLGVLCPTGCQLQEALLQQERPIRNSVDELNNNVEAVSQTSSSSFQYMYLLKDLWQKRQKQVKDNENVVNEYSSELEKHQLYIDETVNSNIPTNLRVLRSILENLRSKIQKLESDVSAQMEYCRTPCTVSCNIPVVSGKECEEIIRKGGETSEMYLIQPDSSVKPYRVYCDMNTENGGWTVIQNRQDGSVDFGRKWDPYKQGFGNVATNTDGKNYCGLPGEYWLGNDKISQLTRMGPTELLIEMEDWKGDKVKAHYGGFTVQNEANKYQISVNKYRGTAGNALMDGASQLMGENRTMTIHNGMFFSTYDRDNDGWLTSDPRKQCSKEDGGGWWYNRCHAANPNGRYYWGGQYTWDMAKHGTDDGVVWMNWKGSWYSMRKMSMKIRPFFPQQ

Turning to `OC(c1ccccc1)c1nc(-c2cnc3ccccc3c2)cs1` (configuration not stated), the inhibition is 3.54%.

In the case of `O=C(/C=C/c1ccccc1[N+](=O)[O-])NCC1CCCO1` (configuration not stated), the inhibition is 6.91%.

As for `Cc1cc2nc3c(=O)n(Cc4ccccc4)c(=O)[nH]c3nc2cc1N`, the inhibition is -4.98%.

Consider `c1cc(-c2nn[nH]n2)ccc1CN1CCCCC1`, for which the inhibition was -9.04%.

For the compound `CN1c2ccc(C=O)c3c(C=O)ccc(c23)N(C)C1(C)C`, the inhibition is -6.98%.

On to `CN1C(=O)c2cccc3c(N)ccc(c23)C1=O`, for which the inhibition is 8.6%.

On to `O=C(COC(=O)c1ccc([N+](=O)[O-])cc1Cl)NC(=O)c1ccccc1`, for which the inhibition was 1.45%.

On to `O=C(Nc1ccon1)c1sc2ccccc2c1Cl`, for which the inhibition is -2.1%.

Turning to `COc1cccc(N2CC(NS(=O)(=O)c3cccs3)CC2=O)c1` (configuration not stated), the inhibition is -2.24%.

On to `Oc1ccc2ccc3cccc[n+]3c2c1`, for which the inhibition was -23.9%.

For `O=C(NCc1ccccc1)c1cccc(NC(=O)C2CCCCC2)c1`, the inhibition is 0.56%.

`C#CCNc1ccc(C(=O)OCC)cc1`: the inhibition was 4.2%.

As for `O=C(CSc1nnc(-c2ccccn2)n1-c1ccc(Cl)cc1)Nc1ccccc1-c1ccccc1`, the inhibition is -2.23%.

As to `CC(C)(C)c1cc(CN2CCN(CCC#N)CC2)cc(C(C)(C)C)c1O`, the inhibition is 0.66%.

On to `COc1ccc(-c2nc(CCNC(=O)c3ccc(Br)o3)cs2)cc1`, for which the inhibition is -3.63%.

Take `Cc1nnc2n1N=C(c1ccc3c(c1)NC(=O)CO3)CS2`: the inhibition was -7.74%.

As to `COc1ccc(N=Nc2c(-c3ccc(OC)cc3)[nH]oc2=O)cc1`, the inhibition was -6.55%.
